The results in this text go back to PubChem BioAssay AID651774 (Broad Institute, 2012).

Measured potencies and affinities stand elsewhere. Activity calls are given as the source filed them. How the calls were made is not given here.

This test in a line: HeLa cell viability loss – 24 h, dry powder, cytotoxicity control, dose response (AID 651774). The note with it: CellTiter-Glo ATP luminescence; series mostly up to 35 µM.
`O=C(Cc1ccccc1I)NC1CCCC1`: the call was inactive. For `O=C(Cc1ccc(-c2ccccn2)cc1)NC1CCCC1`, the result was inactive.

Take `O=C(Cc1ccc(-c2ccccc2)cc1)N1CCC1`: the compound was called inactive.

With `O=C(Cc1cccnc1)NC1CCCC1`, the outcome was inactive. The result for `CS(=O)(=O)c1cccc(CC(=O)NC2CCCC2)c1` reads “inactive”. Regarding `CC(C)n1nnc(NCc2ccc(N3CCCC3)cc2)n1`, the compound was called inactive.

Regarding `O=C(Cc1ccc(C(F)(F)F)cc1)NC1CCCC1`, the compound was called inactive. As for `Cc1ccc2cc3c(NC(=O)c4ccco4)nn(C)c3nc2c1`, the entry is “inactive”. The result for `O=C(Cc1cccc(Cl)c1)NC1CCCC1` reads “inactive”; that for `O=C(CCc1ccc(-c2ccccc2)cc1)NC1CCCC1`, “inactive”; that for `CC(C)c1ccc(CNc2nnnn2C)cc1`, “inactive”. The result for `CN(C)C(=O)Cc1ccc(-c2ccccc2)cc1` reads “inactive”; that for `CCCn1nnnc1NCc1ccc(C(C)C)cc1`, “inactive”. As for `CCNC(=O)Cc1ccc(-c2ccccc2)cc1`, the result was inactive. As for `CCn1nnc(NCc2ccc(N3CCCC3)cc2)n1`, the entry is “inactive”; as for `CN(Cc1ccc(N2CCCC2)cc1)c1nnnn1C`, “inactive”; as for `O=C(Cc1ccc(-c2ccccc2)cc1)NC1CCCC1`, “inactive”. As for `O=C(Cc1ccc(-c2ccccc2)cc1)N1CCOCC1`, the entry is “inactive”; as for `O=C(Cc1ccc(-c2ccccc2)cc1)N1CCCCC1`, “inactive”. For `CN1CCC(NC(=O)Cc2ccc(-c3ccccc3)cc2)CC1`, the call was inactive. As to `O=C(NCc1ccc(-c2ccccc2)cc1)C1CCCC1`, the call was inactive.

With `Cc1cccc(CC(=O)NC2CCCC2)c1`, the outcome was inactive. The result for `O=C(Cc1ccc(-c2ccccc2)cc1)N1CC(F)(F)C1` reads “inactive”. Consider `Cn1nnc(NCc2ccccc2)n1`, for which the compound was called inactive. `O=C(Cc1ccc(F)cc1)NC1CCCC1`: the call was inactive. As for `CC(C)n1nnnc1NCc1ccc(N2CCCC2)cc1`, the entry is “inactive”; as for `O=C(Cc1ccccn1)NC1CCCC1`, “inactive”; as for `Cc1ccccc1CC(=O)NC1CCCC1`, “inactive”.
